Assay results: PubChem BioAssay (NCI)
Compounds without any hit were thinned out: in the full panel of roughly 83,000, 20% have a hit.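 How to read the values: 0–100, growth inhibition (40 = 60% inhibited); 0, no net growth; -100 to 0, cell death (-40 = 40% of starting cells died; -100 = all dead).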 Unmarked numbers belong to inactive results. Calls of active or inactive are those of the source. How the source made its calls: active means growth percent below 10; inactive means the rest.

Legend:
Assay in all cases: NCI-60 one-dose screen, 48 h (100 = growth as untreated, 0 = no growth, -100 = all killed)
Details in all cases: 10 µM unless noted
DU-145 prostate = test system: DU-145 prostate
K-562 leukemia = test system: K-562 leukemia
MALME-3M melanoma = test system: MALME-3M melanoma
MDA-MB-231 breast = test system: MDA-MB-231 breast
RXF 393 renal = test system: RXF 393 renal
SF-268 CNS = test system: SF-268 CNS
SF-295 CNS = test system: SF-295 CNS
SF-539 CNS = test system: SF-539 CNS
UACC-257 melanoma = test system: UACC-257 melanoma
M14 melanoma = test system: M14 melanoma
HCT-15 colon = test system: HCT-15 colon
SNB-75 CNS = test system: SNB-75 CNS
U251 CNS = test system: U251 CNS
PC-3 prostate = test system: PC-3 prostate
SK-MEL-5 melanoma = test system: SK-MEL-5 melanoma
LOX IMVI melanoma = test system: LOX IMVI melanoma
SK-MEL-28 melanoma = test system: SK-MEL-28 melanoma
HT29 colon = test system: HT29 colon
UACC-62 melanoma = test system: UACC-62 melanoma

Compound | growth (DU-145 prostate) | growth (K-562 leukemia) | growth (MALME-3M melanoma) | growth (MDA-MB-231 breast) | growth (RXF 393 renal) | growth (SF-268 CNS) | growth (SF-295 CNS) | growth (SF-539 CNS) | growth (UACC-257 melanoma) | growth (M14 melanoma) | growth (HCT-15 colon) | growth (SNB-75 CNS) | growth (U251 CNS) | growth (PC-3 prostate) | growth (SK-MEL-5 melanoma) | growth (LOX IMVI melanoma) | growth (SK-MEL-28 melanoma) | growth (HT29 colon) | growth (UACC-62 melanoma)
N#Cc1c(N)nc(N)nc1Nc1ccc(Br)cc1 | 98.7% | 99% | 107% | 87.3% | 94.3% | 92.5% | 91% | 89.6% | 92% | 163% | 103% | 96.8% | 96.9% | 79.1% | 89.6% | 92.4% | 110% | – | –
Cc1ccc(SCN2CCN(c3cccc(Cl)c3)CC2)cc1 | 116% | 118% | 87.3% | 84.3% | 108% | 100% | 97.3% | 96.2% | – | 96.9% | 93.1% | 85.4% | 89.1% | – | 93.7% | 81.6% | 120% | 110% | 89%
O=C(/C=C\c1cccc([N+](=O)[O-])c1)c1ccccc1 | 59% | 180% | 36.6% | 104% | 14.9% | 25.8% | 89.9% | 85.4% | – | 26.8% | 21% | 77.6% | 31.1% | 40.7% | 76.3% | 3.66% (active) | 5.24% (active) | 4.18% (active) | 71.9%
CCCCCCCCCCCCCC1=NCCN1CCO | 116% | 5.11% (active) | 104% | 51.3% | 59.5% | 152% | 136% | -70% (active) | – | 2.59% (active) | 47.2% | 150% | 50.8% | 31.6% | 81.8% | -52.8% (active) | 115% | 10.1% | 93.5%
O=c1c(/C=C/c2ccco2)nnc(SCCN2CCOCC2)n1/N=C/c1ccc([N+](=O)[O-])cc1 | 111% | 93.3% | 95.9% | 103% | 87.6% | 96.5% | 107% | 94% | 94.1% | 99.9% | 99% | 99.9% | – | – | 91.1% | 106% | 104% | – | –
Nc1cccc(NC(=O)C(=O)Nc2cccc(N)c2)c1 | 107% | 95.3% | 141% | 104% | 87.5% | 101% | 98.1% | 111% | – | 87.4% | 94.5% | 94% | 95.8% | 99.8% | 117% | 90% | 103% | 115% | 90.6%
CC1CN(C(C)C)C(=S)N(c2ccccc2)C1=O (stereo unspecified) | 103% | 95.9% | 82% | 90.4% | 102% | 98.8% | 108% | 96.4% | – | 93.2% | 104% | 119% | 99.9% | 105% | 98.1% | 93.4% | 122% | 104% | 94.4%
O=c1cc(-c2ccccc2)[nH]c2ccccc12 | 17.6% | 32.6% | 50% | 95.6% | 36.1% | 50.5% | 16.4% | 4.43% (active) | – | 15.9% | 17.5% | 30% | 27.2% | 27.1% | 29.4% | 57.7% | 62.4% | 15.3% | 64.5%
Cc1ccc(N)cc1F | 109% | 99.1% | 93.5% | 82% | 104% | 98.6% | 110% | 100% | – | 88.2% | 91.7% | 101% | 95.8% | 108% | 104% | 87.8% | 117% | – | 96%
